The list is not random: actives were taken first. Their share in the collection is about 8.3%.
Giardia FBPA inh = Giardia lamblia aldolase inhibition; Potency, µM (highest dose often 59.6 µM), most hits filed as inhibitors; 290,000 tested, 0.71% active; purified Giardia FBPA; note: nearly all actives have a fitted effect of over 55% in size
Target sequence (A8B2U2 whole entry, looked up): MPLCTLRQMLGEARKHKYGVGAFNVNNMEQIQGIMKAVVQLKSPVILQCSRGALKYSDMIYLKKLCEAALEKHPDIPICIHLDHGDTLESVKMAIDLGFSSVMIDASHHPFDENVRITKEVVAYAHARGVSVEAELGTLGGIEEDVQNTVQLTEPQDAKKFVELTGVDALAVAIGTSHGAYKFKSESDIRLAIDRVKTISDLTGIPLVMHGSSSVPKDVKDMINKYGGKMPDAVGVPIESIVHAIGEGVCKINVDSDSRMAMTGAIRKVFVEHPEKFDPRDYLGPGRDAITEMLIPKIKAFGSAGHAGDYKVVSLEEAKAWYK
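Giardia FBPA (40 nM reagent) was preincubated 10 min at RT with compound (up to 57.5 uM final), then substrate plus GAPDH/TPI/NAD/arsenate coupling system with diaphorase/resazurin was added; resorufin fluorescence (525/598 nm) was read after 20 min.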
HCV inh = HCV inhibition | Huh7.5.1 HCVcc-Cre infection, luciferase reporter, 44 h | Potency, µM (highest dose often 41.8 µM), actives largely listed as inhibitors | 340,000 tested, 3.4% active | AID 651820
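Infectious HCV cell culture screen: compound-treated cells (1,000/well, pre-plated 4 h) are infected with HCVcc-Cre at roughly 0.5 moi and grown 44 h. Infection is quantified by luciferase signal after 15 min substrate incubation at room temperature.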
FMDV inh = blocks foot and mouth disease virus | FMDV antiviral cell-based qHTS | Potency, µM (top dose mostly 57.9 µM), usual class: inhibitors | 410,000 tested, 1.2% active | AID 1159524; calls by dose curve; tested in HEK293T cells; note: read-out not given here; nearly all actives have a fitted effect of over 45% in size
MARV entry inh = blocks Marburg virus binding to or entry into cells | Marburg virus pseudotyped entry inhibition, cell reporter | Potency, µM (top dose mostly 37.8 µM), usual class: inhibitors | 300,000 tested, 1.8% active; calls by dose curve; tested in HEK293 cells
HCMV inh = blocks human cytomegalovirus replication; activity change, negative = inhibition, % at 57.5 µM; HFF cells, HCMV-luciferase reporter, 72 h; stronger effect = lower value; 410,000 tested, 4.5% active; in the data active = activity change below about -60%; inconclusive = no clear call, values can overlap the other calls; inactive = above about -39%
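After 16 h attachment at 37C, HFF cells received test compound and HCMV-luciferase (1 PFU/cell); reporter luminescence read 72 h later, data normalized against buffer-only and known inhibitor Salinomycin.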
Lassa entry inh = blocks Lassa virus binding to or entry into cells; AID 540256; 300,000 tested, 1.2% active; Lassa virus pseudotype entry inhibition, cell reporter; Potency, µM (highest dose often 37.9 µM), usual class: inhibitors; calls by dose curve; tested in HEK293 cells; note: nearly all actives have a fitted effect of over 50% in size
Each line names hits and unclear results; the compound was inactive in the other large screens. Unless noted, calls come from the whole dose curve; as a rule, active = well fitted curve in the direction sought with a large enough effect; inconclusive = small, poorly fitted or top-dose-only effect, or another doubt; inactive = no such curve, though single readings can be large; an effect the other way counts as inactive or inconclusive.

Cc1ccc(C)c(N2CCN(CCCNC(=O)c3cnn(-c4ccc(F)cc4)c3C3CCN(C(=O)OC(C)(C)C)CC3)CC2)c1	FMDV inh inconclusive (no result: Giardia FBPA inh, HCV inh, MARV entry inh)
Nc1ccn(C2OC(COP(=O)(O)O)C(O)C2O)c(=O)n1 (stereo unspecified)	HCV inh inconclusive, MARV entry inh inconclusive, HCMV inh -97 (no result: Giardia FBPA inh)
Cc1[nH]c2ccccc2c1C1(O)C(=O)N(Cc2ccccc2)c2ccc(Br)cc21 (stereo unspecified)	MARV entry inh inconclusive, HCMV inh -102, Lassa entry inh inconclusive (no result: Giardia FBPA inh, HCV inh)
COc1cccc(Cn2c(=O)n(-c3ccc(Br)cc3F)c(=O)c3sc4ccccc4c32)c1	none (no result: Giardia FBPA inh, HCV inh)
Nc1ccc2nc(-c3ccccc3)c(-c3ccccc3)nc2c1	none (no result: Giardia FBPA inh)
Cc1cc(NC(=O)NC(=O)c2ccccc2NC(=O)CN)ccc1Oc1ncc(Br)cn1	HCV inh inconclusive, MARV entry inh inconclusive, HCMV inh -84.3 (no result: Giardia FBPA inh)
COc1cccc(-n2ccnc2SCC(=O)Nc2c(C)cc(C)cc2C)c1	HCMV inh -102 (no result: Giardia FBPA inh, HCV inh, MARV entry inh)
CCC(Sc1nc2nccnc2c(=O)n1Cc1ccc(Cl)cc1)C(=O)NC1CCCCC1 (stereo unspecified)	none (no result: Giardia FBPA inh, HCV inh, MARV entry inh)
COc1cccc(-n2c(SCc3ccc(F)cc3)nc3c([nH]c4ccccc43)c2=O)c1	Lassa entry inh inconclusive (no result: Giardia FBPA inh, HCV inh, MARV entry inh)
CN(C)CCNC(=O)c1ccc2c(c1)N(Cc1c(F)cccc1Cl)C(=O)c1ccccc1S2	MARV entry inh inconclusive, HCMV inh inconclusive, Lassa entry inh inconclusive (no result: Giardia FBPA inh, HCV inh)
COc1ccc(NS(=O)(=O)c2cccc(C(=O)NNC(=O)c3ccccc3O)c2)cc1	HCV inh inconclusive, HCMV inh -94, Lassa entry inh inconclusive (no result: Giardia FBPA inh)
C[C@@H]1[C@@H](c2ccccc2)Cc2nc3ccccc3nc2C[C@H]1C(=O)N1CCCC1	none (no result: Giardia FBPA inh, HCV inh, FMDV inh, HCMV inh, Lassa entry inh)
C=C(C(=O)c1ccccc1)C(c1ccccc1)C(C)C(=O)c1ccccc1 (stereo unspecified)	FMDV inh inconclusive, MARV entry inh inconclusive, HCMV inh -88.8, Lassa entry inh inconclusive
COc1cccc(C(=O)/C=C2\Sc3ccccc3N2C)c1	Giardia FBPA inh inconclusive, MARV entry inh inconclusive, Lassa entry inh inconclusive
CCOc1ccc(-c2nonc2NC(=O)COc2ccccc2)cc1	none (no result: Giardia FBPA inh, HCV inh, MARV entry inh)
COc1ccc(CCNC(=O)CSc2cn(CCNC(=O)c3cccc(C(F)(F)F)c3)c3ccccc23)cc1OC	FMDV inh 22µM, MARV entry inh inconclusive, HCMV inh inconclusive, Lassa entry inh inconclusive (no result: Giardia FBPA inh, HCV inh)
Cc1sc2nnn(CC(=O)N3CCN(C(=O)c4ccco4)CC3)c(=O)c2c1C	none (no result: Giardia FBPA inh)
CCCCNC(=O)c1nc2cc(C)c(C)cc2nc1-c1ccccc1	none (no result: Giardia FBPA inh, HCV inh, FMDV inh, MARV entry inh, Lassa entry inh)
COc1ccc(CC(=O)NCC(c2cccs2)S(=O)(=O)c2ccc(F)cc2)cc1 (stereo unspecified)	none (no result: Giardia FBPA inh, HCV inh, MARV entry inh)
C/C(N)=C(/C#N)C(=O)CSc1nnc(SCc2ccc(Cl)cc2)s1	HCV inh inconclusive, FMDV inh inconclusive, MARV entry inh inconclusive, HCMV inh -64, Lassa entry inh inconclusive
CC1=C(C(=O)OCc2ccccc2)C(c2ccccc2Br)NC(=O)N1 (stereo unspecified)	HCV inh 10µM, FMDV inh 28µM, MARV entry inh inconclusive, Lassa entry inh inconclusive
COc1ccc(N2CCN(S(=O)(=O)c3ccc4oc(=O)c5ncn(C)c5c4c3)CC2)cc1	none (no result: Giardia FBPA inh, HCV inh, MARV entry inh)
O=S(=O)(NCCSc1nnnn1-c1ccccc1)c1cccs1	HCV inh inconclusive, MARV entry inh inconclusive, HCMV inh -81
Cc1ccc(C)c(N2CCN(CCCNC(=O)c3cnn(-c4ccccc4Cl)c3C3CCN(C(=O)OC(C)(C)C)CC3)CC2)c1	FMDV inh inconclusive, HCMV inh -105.2, Lassa entry inh inconclusive (no result: Giardia FBPA inh, HCV inh, MARV entry inh)
Cc1onc(NC(=O)CSCC(=O)O)c1Br	HCMV inh -73
COC(=O)c1[nH]c2ccc(Cl)cc2c1NC(=O)CN1CCc2cc(OC)c(OC)cc2C1	HCV inh inconclusive, FMDV inh inconclusive, MARV entry inh inconclusive, Lassa entry inh inconclusive
Cc1cc(C)nc(NC(N)=NCCc2ccccc2)n1	HCV inh 11µM, FMDV inh inconclusive, MARV entry inh 7.1µM, HCMV inh -96, Lassa entry inh inconclusive (no result: Giardia FBPA inh)
Cc1ccc(C(=O)N/N=C/c2nc3ccccc3n2C)cc1	HCV inh inconclusive, HCMV inh -65.6, Lassa entry inh inconclusive (no result: FMDV inh)
CC(C)CC(N)c1csc(NC(=O)NCCc2ccccc2)n1 (stereo unspecified)	none (no result: Giardia FBPA inh, HCV inh, MARV entry inh, Lassa entry inh)
O=C(CSc1nccn1-c1ccc(F)cc1)Nc1ccc2c(c1)OCO2	HCMV inh inconclusive (no result: Giardia FBPA inh)
N#Cc1cccc(-c2nc(NCc3cccnc3)c3ccccc3n2)c1	none (no result: HCV inh, MARV entry inh, HCMV inh, Lassa entry inh)
CCOC(=O)c1sc2nc(N3CCOCC3)c3c(c2c1N)CCN(Cc1ccccc1)C3	MARV entry inh inconclusive, Lassa entry inh 16µM
CC(Oc1ccc(F)cc1)C(=O)Nc1nc(-c2ccc(F)cc2)ns1 (stereo unspecified)	HCMV inh -94.3 (no result: Giardia FBPA inh, HCV inh)
Cn1cc(CN(C(=O)Nc2ccc(Cl)c(Cl)c2)C2CCCCC2)c2ccccc21	none (no result: Giardia FBPA inh, HCV inh)
COc1ccccc1[C@@]1(C)ON(c2ccccc2C(F)(F)F)C1=O	HCV inh 3.2µM, FMDV inh inconclusive (no result: Giardia FBPA inh, MARV entry inh, Lassa entry inh)
CS(=O)(=O)c1ccc(S(=O)CC(=O)Oc2ccc(Cl)cc2)c([N+](=O)[O-])c1 (stereo unspecified)	HCV inh inconclusive, FMDV inh 35µM, MARV entry inh 11µM, Lassa entry inh inconclusive (no result: HCMV inh)
CCOc1ccc(C2CC(=O)NC(NC(=O)c3cccc(Cl)c3)=N2)cc1 (stereo unspecified)	Lassa entry inh inconclusive (no result: Giardia FBPA inh, HCV inh, MARV entry inh)
Cc1ccc(-c2ccnc(-n3ncc(C(=O)N4CCCCC4c4cccnc4)c3C3CC3)n2)o1 (stereo unspecified)	none (no result: Giardia FBPA inh, HCV inh, MARV entry inh, HCMV inh, Lassa entry inh)

Screening results: PubChem, National Center for Advancing Translational Sciences (NCATS)
